Measured values from the supplement of paper PMC11628255, “Interference of metal ions on the bioluminescent signal of firefly, Renilla, and NanoLuc luciferases in high-throughput screening assays” (Frontiers in Chemistry, 2024).
± gives the standard deviation of the averaged measurements.

Tested on: firefly luciferase (FLuc)
Assay: residual bioluminescent signal relative to negative (DMSO) control; higher = less interference (more residual luciferase signal)
Protocol: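 Purified luciferase (FLuc 10 nM + 10 uM D-luciferin; NLuc 10 pM + 10 uM furimazine; RLuc 50 pM + 2 uM coelenterazine) in 384-well plates; metal salt pre-incubated with enzyme 10 min at RT, substrate added and luminescence read after 10 min. Signal normalised to plate DMSO negative control (% N_VALUE = x/mean neg *100); triplicate wells at 0.01, 1 and 5 mM salt.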

[1] = metal salt concentration 0.01 mM, HEPES conditions (100 mM HEPES, 5 mM MgSO4, 10 uM ATP, pH 7.5)
[2] = metal salt concentration 0.01 mM, screening conditions (0.5 mM Tris, 50 mM glycine, 0.5 mM EDTA, 5 mM MgSO4, 10 uM ATP, pH 7.6)
[3] = metal salt concentration 1 mM, HEPES conditions (100 mM HEPES, 5 mM MgSO4, 10 uM ATP, pH 7.5)
[4] = metal salt concentration 1 mM, screening conditions (0.5 mM Tris, 50 mM glycine, 0.5 mM EDTA, 5 mM MgSO4, 10 uM ATP, pH 7.6)
[5] = metal salt concentration 5 mM, HEPES conditions (100 mM HEPES, 5 mM MgSO4, 10 uM ATP, pH 7.5)
[6] = metal salt concentration 5 mM, screening conditions (0.5 mM Tris, 50 mM glycine, 0.5 mM EDTA, 5 mM MgSO4, 10 uM ATP, pH 7.6)

## O=[N+]([O-])[O-].O=[N+]([O-])[O-].[Pb+2] [lead(II) nitrate]
[1]
  residual bioluminescent signal: 3.12 ± 1.6%
[2]
  residual bioluminescent signal: 93.3 ± 4.7%
[3]
  residual bioluminescent signal: 0.814 ± 0.41%
[4]
  residual bioluminescent signal: 0.685 ± 0.48%
[5]
  residual bioluminescent signal: 0.95 ± 0.23%
[6]
  residual bioluminescent signal: 0.343 ± 0.17%

## O=[N+]([O-])[O-].O=[N+]([O-])[O-].O=[N+]([O-])[O-].[Ga+3] [gallium(III) nitrate]
[1]
  residual bioluminescent signal: 86.3 ± 16%
[2]
  residual bioluminescent signal: 3.77 ± 5%
[3]
  residual bioluminescent signal: 72.6 ± 17%
[4]
  residual bioluminescent signal: 0.264 ± 0.091%
[5]
  residual bioluminescent signal: 0.679 ± 0.47%
[6]
  residual bioluminescent signal: 0.474 ± 0.48%

## O=[N+]([O-])[O-].O=[N+]([O-])[O-].[Ni+2] [nickel(II) nitrate]
[1]
  residual bioluminescent signal: 64.7 ± 8.8%
[2]
  residual bioluminescent signal: 71.2 ± 7.5%
[3]
  residual bioluminescent signal: 2.31 ± 1.6%
[4]
  residual bioluminescent signal: 0.501 ± 0.33%
[5]
  residual bioluminescent signal: 0.814 ± 0.41%
[6]
  residual bioluminescent signal: 0.58 ± 0.091%

## O=[N+]([O-])[O-].O=[N+]([O-])[O-].[Cd+2] [cadmium nitrate]
[1]
  residual bioluminescent signal: 2.44 ± 1.8%
[2]
  residual bioluminescent signal: 95.2 ± 4.7%
[3]
  residual bioluminescent signal: 1.09 ± 0.62%
[4]
  residual bioluminescent signal: 0.343 ± 0.12%
[5]
  residual bioluminescent signal: 1.09 ± 0.62%
[6]
  residual bioluminescent signal: 0.211 ± 0.17%

## O=[N+]([O-])[O-].O=[N+]([O-])[O-].[Cu+2] [copper(II) nitrate]
[1]
  residual bioluminescent signal: 2.58 ± 1%
[2]
  residual bioluminescent signal: 108 ± 11%
[3]
  residual bioluminescent signal: 0.407%
[4]
  residual bioluminescent signal: 0.712 ± 0.4%
[5]
  residual bioluminescent signal: 0.95 ± 0.62%
[6]
  residual bioluminescent signal: 0.553 ± 0.32%

## O=[N+]([O-])[O-].[K+] [potassium nitrate]
[1]
  residual bioluminescent signal: 111 ± 4.3%
[2]
  residual bioluminescent signal: 100.2 ± 0.6%
[3]
  residual bioluminescent signal: 116 ± 12%
[4]
  residual bioluminescent signal: 98.6 ± 7%
[5]
  residual bioluminescent signal: 86.1 ± 12%
[6]
  residual bioluminescent signal: 65.5 ± 7.8%

## O=[N+]([O-])[O-].O=[N+]([O-])[O-].[Ca+2] [calcium nitrate]
[1]
  residual bioluminescent signal: 70 ± 9.6%
[2]
  residual bioluminescent signal: 75.6 ± 6.7%
[3]
  residual bioluminescent signal: 67.2 ± 14%
[4]
  residual bioluminescent signal: 60.2 ± 8.9%
[5]
  residual bioluminescent signal: 29.2 ± 2.8%
[6]
  residual bioluminescent signal: 24.5 ± 3.4%
